Assay results published in PubChem BioAssay (NCI).
The panel holds about 83,000 compounds, 20% with a hit somewhere; the sample as a whole holds those more often.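 Cell lines were cultured in 96-well plates, exposed to a single compound concentration, and assessed for percent growth 48 hours later.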 Calls of active or inactive are those of the source. How the source made its calls: active means growth percent below 10; inactive means the rest.

Experiments:
Assay in all cases: NCI-60 one-dose screen, 48 h (100 = growth as untreated, 0 = no growth, -100 = all killed)
Settings in all cases: 10 µM unless noted
[1] = system: DU-145 prostate
[2] = system: K-562 leukemia
[3] = system: MALME-3M melanoma
[4] = system: MDA-MB-231 breast
[5] = system: RXF 393 renal
[6] = system: SF-268 CNS
[7] = system: SF-295 CNS
[8] = system: SF-539 CNS
[9] = system: UACC-257 melanoma
[10] = system: M14 melanoma

| SMILES | growth [1] | growth [2] | growth [3] | growth [4] | growth [5] | growth [6] | growth [7] | growth [8] | growth [9] | growth [10] |
| --- | --- | --- | --- | --- | --- | --- | --- | --- | --- | --- |
| CC(C)(C)c1ccc(NS(=O)(=O)c2ccc3nc(NC(=O)c4cnccn4)[nH]c3c2)cc1 | 34.3% (inactive) | 15.7% (inactive) | 31.9% (inactive) | 50.5% (inactive) | 13.5% (inactive) | 37.7% (inactive) | 35% (inactive) | -0.716% (active) | 46.7% (inactive) | 35.1% (inactive) |
| CCCNC(=O)Oc1ccc(/C(=C(\C)c2ccccc2)c2ccc(OCCCN(C)C)cc2)cc1 | 89.7% (inactive) | 11.5% (inactive) | 40.8% (inactive) | 59.4% (inactive) | 71.1% (inactive) | 71.8% (inactive) | 64% (inactive) | 63.9% (inactive) | 8.5% (active) | 25.2% (inactive) |
| COc1cc(NC(C)CCCNC(=O)CCC(=O)NCCCNCCCCCCCCCCNCCCNC(=O)CCC(=O)NCCCC(C)Nc2cc(OC)cc3cccnc23)c2ncccc2c1 (stereo not given) | 71.8% [8 µM] (inactive) | 51.2% [8 µM] (inactive) | 38.9% [8 µM] (inactive) | 34.6% [8 µM] (inactive) | 88.1% [8 µM] (inactive) | 66% [8 µM] (inactive) | 97% [8 µM] (inactive) | 75.7% [8 µM] (inactive) | 47.1% [8 µM] (inactive) | 87% [8 µM] (inactive) |
| N/C(=N\C(N)=N\c1nc2ccccc2s1)c1cnccn1 | 28.2% (inactive) | 17.1% (inactive) | 16.8% (inactive) | 58.1% (inactive) | -43% (active) | 26.5% (inactive) | 28% (inactive) | 16% (inactive) | 35.5% (inactive) | 23.2% (inactive) |
| C=C(C)[C@@H]1CC[C@]2(C(=O)N3CCN(C)CC3)CC[C@]3(C)[C@H](CC[C@@H]4[C@@]5(C)CC[C@H](OCCC#N)C(C)(C)[C@@H]5CC[C@]43C)[C@@H]12 | 92.5% (inactive) | 16.2% (inactive) | 118% (inactive) | 65.8% (inactive) | 47.4% (inactive) | 90.5% (inactive) | 115% (inactive) | 102% (inactive) | 107% (inactive) | 107% (inactive) |
| COc1ccc(C(=O)c2cc(C)c(OC)c(C)c2)c(OC)c1N(C(=O)CCl)C(=O)CCl | 0.0631% (active) | 9.77% (active) | 49.8% (inactive) | -1.61% (active) | 23.7% (inactive) | 24.6% (inactive) | 5.4% (active) | -21.1% (active) | 46.2% (inactive) | -20.7% (active) |
| O=S(=O)(Nc1ccc(-n2cnc3cc(-c4ccc(O)cc4)ccc32)cc1)c1ccccc1 | 105% (inactive) | 65.4% (inactive) | 100% (inactive) | 85.1% (inactive) | 103% (inactive) | 78.4% (inactive) | 87.9% (inactive) | 67.3% (inactive) | 106% (inactive) | 85.1% (inactive) |
